# Experimental data taken from publication PMC7862700, “An all-to-all approach to the identification of sequence-specific readers for epigenetic DNA modifications on cytosine”.
# How the values were obtained:
# Assay in all cases: DAPPL (digital affinity profiling via proximity ligation, sequencing); 10 mM Tris-HCl pH 7.5, 50 mM NaCl, 1 mM DTT, 4% glycerol, room temperature, 30 min; GST-TFs on glutathione beads, 16-mer random dsDNA library, 0.1% formaldehyde crosslink after washing; high values mean tight binding
# Conditions in all cases: protein: recombinant; tags: N-terminal GST; dsDNA, one strand shown
# [1] = target: T1, ELK4 (Homo sapiens, UniProt P28324-2 1-405)
# T1 sequence: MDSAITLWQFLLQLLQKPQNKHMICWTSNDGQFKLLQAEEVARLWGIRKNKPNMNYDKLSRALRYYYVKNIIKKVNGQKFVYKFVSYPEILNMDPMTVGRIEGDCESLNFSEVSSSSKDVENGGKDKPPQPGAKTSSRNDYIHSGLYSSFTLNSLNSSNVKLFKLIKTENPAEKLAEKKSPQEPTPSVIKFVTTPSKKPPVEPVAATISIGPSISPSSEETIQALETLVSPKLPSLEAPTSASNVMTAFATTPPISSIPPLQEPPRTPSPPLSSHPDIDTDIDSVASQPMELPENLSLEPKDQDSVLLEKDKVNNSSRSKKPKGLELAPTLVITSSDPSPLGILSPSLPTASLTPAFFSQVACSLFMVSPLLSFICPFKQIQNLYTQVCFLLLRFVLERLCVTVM
# Method in brief: (§1)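 GST fusions of human transcription factors were expressed in yeast and captured with glutathione beads. Once given DNA barcodes and pooled alongside a tag-only sample, they were incubated for 30 min at room temperature with 200 nmole of a random double-stranded 16-mer DNA library in Tris/NaCl/DTT/glycerol buffer, then washed, crosslinked (0.1% formaldehyde), proximity-ligated, PCR-amplified and sequenced on an Illumina NextSeq500. The binding signal of each hexamer is its read frequency for a factor divided by its frequency for the tag-only sample.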
# [2] = target: T2, ELF3 (Homo sapiens, UniProt P78545 1-371)
# T2 sequence: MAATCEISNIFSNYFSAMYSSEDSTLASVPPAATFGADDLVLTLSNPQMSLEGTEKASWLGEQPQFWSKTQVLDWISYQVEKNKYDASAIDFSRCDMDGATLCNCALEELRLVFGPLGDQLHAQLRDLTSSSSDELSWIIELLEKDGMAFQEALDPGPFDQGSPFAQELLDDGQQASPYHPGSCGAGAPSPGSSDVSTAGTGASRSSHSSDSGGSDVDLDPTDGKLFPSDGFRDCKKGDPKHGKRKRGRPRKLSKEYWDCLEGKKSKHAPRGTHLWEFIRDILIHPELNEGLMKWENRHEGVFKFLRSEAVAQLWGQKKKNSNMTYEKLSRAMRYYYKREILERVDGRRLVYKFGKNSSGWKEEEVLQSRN
# Method in brief: as §1
# [3] = target: ETV1 (Homo sapiens, UniProt P50549 1-477)
# Method in brief: as §1
# [4] = target: T3, ERF (Homo sapiens, UniProt P50548 1-548)
# T3 sequence: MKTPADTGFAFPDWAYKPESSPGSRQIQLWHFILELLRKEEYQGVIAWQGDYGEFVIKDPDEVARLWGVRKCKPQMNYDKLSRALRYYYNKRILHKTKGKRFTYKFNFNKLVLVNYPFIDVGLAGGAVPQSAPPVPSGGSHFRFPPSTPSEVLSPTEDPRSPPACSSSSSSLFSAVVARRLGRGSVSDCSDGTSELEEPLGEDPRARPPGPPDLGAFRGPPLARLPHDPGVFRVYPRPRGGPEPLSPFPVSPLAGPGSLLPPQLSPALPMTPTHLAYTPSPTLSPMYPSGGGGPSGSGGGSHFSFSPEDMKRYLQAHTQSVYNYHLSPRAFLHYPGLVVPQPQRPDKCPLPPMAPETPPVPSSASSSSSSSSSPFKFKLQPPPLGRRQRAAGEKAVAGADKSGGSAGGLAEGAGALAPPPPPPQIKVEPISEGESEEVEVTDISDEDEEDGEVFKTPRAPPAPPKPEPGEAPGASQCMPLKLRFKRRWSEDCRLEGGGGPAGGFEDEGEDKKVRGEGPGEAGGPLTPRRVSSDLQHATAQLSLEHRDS
# Method in brief: as §1
# [5] = target: T4, ETV3L (Homo sapiens, UniProt Q6ZN32 1-361)
# T4 sequence: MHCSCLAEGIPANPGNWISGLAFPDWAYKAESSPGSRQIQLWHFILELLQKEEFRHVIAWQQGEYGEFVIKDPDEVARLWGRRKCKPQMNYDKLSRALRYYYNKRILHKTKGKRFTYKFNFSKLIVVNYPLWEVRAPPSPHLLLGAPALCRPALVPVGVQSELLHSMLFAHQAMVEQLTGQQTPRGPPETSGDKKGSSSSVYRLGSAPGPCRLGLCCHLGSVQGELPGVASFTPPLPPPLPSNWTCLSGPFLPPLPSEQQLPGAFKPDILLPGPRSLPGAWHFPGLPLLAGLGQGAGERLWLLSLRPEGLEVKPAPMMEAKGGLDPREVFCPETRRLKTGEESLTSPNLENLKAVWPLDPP
# Method in brief: as §1
# [6] = target: T5, ETS2 (Homo sapiens, UniProt P15036 1-469)
# T5 sequence: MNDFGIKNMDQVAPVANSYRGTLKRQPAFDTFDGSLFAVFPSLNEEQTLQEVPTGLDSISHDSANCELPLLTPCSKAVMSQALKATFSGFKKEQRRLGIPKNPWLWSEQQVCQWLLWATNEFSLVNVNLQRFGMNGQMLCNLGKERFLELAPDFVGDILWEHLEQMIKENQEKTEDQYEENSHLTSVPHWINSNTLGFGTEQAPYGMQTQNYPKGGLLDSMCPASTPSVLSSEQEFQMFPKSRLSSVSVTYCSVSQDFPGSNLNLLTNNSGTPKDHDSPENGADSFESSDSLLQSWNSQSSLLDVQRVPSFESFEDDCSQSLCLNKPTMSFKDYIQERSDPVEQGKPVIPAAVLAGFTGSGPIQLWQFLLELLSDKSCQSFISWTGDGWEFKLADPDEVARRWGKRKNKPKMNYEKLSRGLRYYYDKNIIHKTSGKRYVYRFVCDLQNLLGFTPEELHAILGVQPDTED
# Method in brief: as §1
# [7] = target: T6, SPDEF (Homo sapiens, UniProt O95238 1-335)
# T6 sequence: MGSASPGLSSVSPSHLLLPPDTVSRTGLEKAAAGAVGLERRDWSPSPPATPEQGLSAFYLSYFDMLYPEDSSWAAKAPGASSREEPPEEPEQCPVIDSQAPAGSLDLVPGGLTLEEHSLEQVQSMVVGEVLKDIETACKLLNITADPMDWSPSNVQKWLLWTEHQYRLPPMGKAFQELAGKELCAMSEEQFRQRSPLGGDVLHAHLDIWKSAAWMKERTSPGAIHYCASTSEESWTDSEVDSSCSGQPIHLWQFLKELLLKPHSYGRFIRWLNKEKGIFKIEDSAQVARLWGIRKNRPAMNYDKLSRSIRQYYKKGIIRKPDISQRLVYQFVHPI
# Method in brief: as §1
# [8] = target: T7, ETV7 (Homo sapiens, UniProt Q9Y603 1-341)
# T7 sequence: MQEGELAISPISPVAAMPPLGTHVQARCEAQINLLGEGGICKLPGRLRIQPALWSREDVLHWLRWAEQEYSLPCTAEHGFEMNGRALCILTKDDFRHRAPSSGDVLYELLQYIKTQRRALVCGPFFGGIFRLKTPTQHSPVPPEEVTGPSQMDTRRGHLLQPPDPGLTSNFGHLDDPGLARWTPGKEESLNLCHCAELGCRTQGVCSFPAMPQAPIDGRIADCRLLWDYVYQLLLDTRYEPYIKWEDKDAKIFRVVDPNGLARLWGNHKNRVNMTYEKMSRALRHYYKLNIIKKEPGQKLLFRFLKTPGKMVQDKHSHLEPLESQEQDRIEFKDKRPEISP
# Method in brief: as §1
# [9] = target: T8, ETV3 (Homo sapiens, UniProt P41162-2 1-143)
# T8 sequence: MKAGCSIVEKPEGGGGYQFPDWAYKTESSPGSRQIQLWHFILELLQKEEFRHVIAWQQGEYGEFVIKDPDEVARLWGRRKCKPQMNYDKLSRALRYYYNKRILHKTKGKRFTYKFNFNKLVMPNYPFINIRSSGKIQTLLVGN
# Method in brief: as §1
# [10] = target: ETV6 (Homo sapiens, UniProt P41212 1-452)
# Method in brief: as §1
# Chain of ETV1 (P50549 whole entry): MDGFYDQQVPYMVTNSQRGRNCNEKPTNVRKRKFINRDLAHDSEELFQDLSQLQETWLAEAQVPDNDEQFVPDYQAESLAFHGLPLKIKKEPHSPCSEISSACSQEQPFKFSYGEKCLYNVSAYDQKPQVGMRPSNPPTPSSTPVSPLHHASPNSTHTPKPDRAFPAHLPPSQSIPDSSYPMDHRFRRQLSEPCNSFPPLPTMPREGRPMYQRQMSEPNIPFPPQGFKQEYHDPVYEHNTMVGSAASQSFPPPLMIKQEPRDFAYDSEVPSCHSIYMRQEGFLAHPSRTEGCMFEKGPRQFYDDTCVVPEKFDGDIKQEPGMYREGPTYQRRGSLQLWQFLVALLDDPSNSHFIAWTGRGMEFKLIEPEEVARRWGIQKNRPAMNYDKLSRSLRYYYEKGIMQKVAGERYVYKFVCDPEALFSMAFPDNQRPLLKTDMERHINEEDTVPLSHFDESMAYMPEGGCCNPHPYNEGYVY
# Chain of ETV6 (P41212 whole entry): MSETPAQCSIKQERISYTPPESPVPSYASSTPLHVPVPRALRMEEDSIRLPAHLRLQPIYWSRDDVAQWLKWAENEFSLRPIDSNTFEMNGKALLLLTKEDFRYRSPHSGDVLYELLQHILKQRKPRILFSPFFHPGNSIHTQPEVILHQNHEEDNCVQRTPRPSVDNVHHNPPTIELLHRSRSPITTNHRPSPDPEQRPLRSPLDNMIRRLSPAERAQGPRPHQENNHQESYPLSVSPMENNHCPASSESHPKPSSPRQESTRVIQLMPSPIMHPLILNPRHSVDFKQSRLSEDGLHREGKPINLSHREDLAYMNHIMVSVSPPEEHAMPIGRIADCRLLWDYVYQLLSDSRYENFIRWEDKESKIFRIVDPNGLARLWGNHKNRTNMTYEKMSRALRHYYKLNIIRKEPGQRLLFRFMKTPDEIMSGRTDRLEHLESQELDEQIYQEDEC
sequence,measurement,setting,value
TCAAGT,binding signal,[1],"1.19 fold enrichment (6-mer frequency, TF over GST control)"
same,binding signal,[2],"1.13 fold enrichment (6-mer frequency, TF over GST control)"
same,binding signal,[3],"1.15 fold enrichment (6-mer frequency, TF over GST control)"
same,binding signal,[4],"1.06 fold enrichment (6-mer frequency, TF over GST control)"
same,binding signal,[5],"1.12 fold enrichment (6-mer frequency, TF over GST control)"
same,binding signal,[6],"1.09 fold enrichment (6-mer frequency, TF over GST control)"
same,binding signal,[7],"1.17 fold enrichment (6-mer frequency, TF over GST control)"
same,binding signal,[8],"1.03 fold enrichment (6-mer frequency, TF over GST control)"
same,binding signal,[9],"1.1 fold enrichment (6-mer frequency, TF over GST control)"
same,binding signal,[10],"1.07 fold enrichment (6-mer frequency, TF over GST control)"
